Experimental data published in PubChem BioAssay AID1159580 (chemical genetic matrix, 2015).
Out of some 5,500 compounds screened, about 2,000 (36%) were called active. Roughly 18% stayed inconclusive and do not appear here. Cut-off read from the data, not from the text of the source: active = normalized growth mostly below about 0.91 (no sharp cut-off); inconclusive = no clear call, values can overlap the other calls; inactive = mostly above about 0.92. The list shows a part of the results.

Test: chemical genetic growth profiling, strain panel (AID 1159580);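 note: tested at 20 µM; growth read once vehicle control cultures reached saturation at 30 °C; 1 = growth at the plate median or of vehicle wells; lower values mean less growth of the strain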
Settings: growth OD

Measured: normalized growth

C=C[C@H]1CN2CC[C@H]1C[C@H]2[C@H](O)c1ccnc2ccccc12
inactive: S. cerevisiae deletion strains, locus YJR075W, strain HOC1, hits give low values 1.02 | S. cerevisiae deletion strains, locus YKL009W, strain mrt4, hits give low values 1.01 | S. cerevisiae deletion strains, locus YKL068W, hits give low values 0.982 | S. cerevisiae deletion strains, locus YKL085W, strain MDH1 (second series), hits give low values 0.991 | S. cerevisiae deletion strains, locus YKL085W, strain MDH1, hits give low values 0.991 | S. cerevisiae deletion strains, locus YKL160W, strain elf1, hits give low values 0.989 | S. cerevisiae deletion strains, locus YKL190W, strain CNB1, hits give low values 0.986 | S. cerevisiae deletion strains, locus YKR001C, strain vps1, hits give low values 0.967 | S. cerevisiae deletion strains, locus YKR026C, strain gcn3, hits give low values 1 | S. cerevisiae deletion strains, locus YKR091W, strain srl3, hits give low values 1 | S. cerevisiae deletion strains, locus YLL001W, strain dnm1, hits give low values 0.972 | S. cerevisiae deletion strains, locus YLL026W, hits give low values 0.994 | S. cerevisiae deletion strains, locus YLL041C, strain sdh2, hits give low values 1 | S. cerevisiae deletion strains, locus YLR027C, strain aat2, hits give low values 1 | S. cerevisiae deletion strains, locus YLR039C, strain RIC1, hits give low values 0.99 | S. cerevisiae deletion strains, locus YLR058C, strain SHM2, hits give low values 1 | S. cerevisiae deletion strains, locus YLR102C, strain apc9, hits give low values 0.976 | S. cerevisiae deletion strains, locus YLR113W, strain HOG1, hits give low values 0.941 | S. cerevisiae deletion strains, locus YLR221C, strain rsa3, hits give low values 0.989 | S. cerevisiae deletion strains, locus YLR258W, strain gsy2, hits give low values 1.01 | S. cerevisiae deletion strains, locus YLR262C, strain YPT6 (second series), hits give low values 0.975 | S. cerevisiae deletion strains, locus YLR262C, strain YPT6, hits give low values 0.966 | S. cerevisiae deletion strains, locus YLR268W, strain sec22, hits give low values 0.981 | S. cerevisiae deletion strains, locus YLR320W, strain mms22, hits give low values 0.999 | S. cerevisiae deletion strains, locus YLR330W, strain CHS5, hits give low values 1 | S. cerevisiae deletion strains, locus YLR342W, strain FKS1 (second series), hits give low values 0.995 | S. cerevisiae deletion strains, locus YLR342W, strain FKS1, hits give low values 0.985 | S. cerevisiae deletion strains, locus YLR357W, strain rsc2, hits give low values 0.986 | S. cerevisiae deletion strains, locus YLR370C, strain arc18, hits give low values 0.995 | S. cerevisiae deletion strains, locus YLR371W, strain rom2, hits give low values 0.967 | S. cerevisiae deletion strains, locus YLR384C, strain iki3, hits give low values 0.988 | S. cerevisiae deletion strains, locus YLR418C, strain cdc73, hits give low values 1.03 | S. cerevisiae deletion strains, locus YML016C, strain PPZ1, hits give low values 1.01 | S. cerevisiae deletion strains, locus YML032C, strain rad52, hits give low values 0.97 | S. cerevisiae deletion strains, locus YML120C, strain ndi1, hits give low values 0.992 | S. cerevisiae deletion strains, locus YML124C, strain tub3, hits give low values 0.975 | S. cerevisiae deletion strains, locus YMR058W, strain fet3, hits give low values 0.983 | S. cerevisiae deletion strains, locus YMR078C, strain ctf18, hits give low values 0.965 | S. cerevisiae deletion strains, locus YMR125W, strain sto1, hits give low values 1 | S. cerevisiae deletion strains, locus YMR129W, hits give low values 1 | S. cerevisiae deletion strains, locus YMR205C, strain PFK2, hits give low values 1 | S. cerevisiae deletion strains, locus YMR223W, strain ubp8, hits give low values 0.978 | S. cerevisiae deletion strains, locus YMR231W, strain pep5, hits give low values 0.995 | S. cerevisiae deletion strains, locus YMR263W, strain SAP30, hits give low values 0.987 | S. cerevisiae deletion strains, locus YMR307W, strain GAS1, hits give low values 0.986 | S. cerevisiae deletion strains, locus YNL067W, strain RPL9B, hits give low values 1.01 | S. cerevisiae deletion strains, locus YNL071W, strain lat1, hits give low values 1 | S. cerevisiae deletion strains, locus YNL128W, strain TEP1, hits give low values 1.03 | S. cerevisiae deletion strains, locus YNL153C, strain GIM3, hits give low values 1.01 | S. cerevisiae deletion strains, locus YNL183C, strain NPR1, hits give low values 0.927 | S. cerevisiae deletion strains, locus YNL209W, strain ssb2, hits give low values 1.01 | S. cerevisiae deletion strains, locus YNL233W, strain BNI4, hits give low values 0.999 | S. cerevisiae deletion strains, locus YNL248C, strain rpa49, hits give low values 1.02 | S. cerevisiae deletion strains, locus YNL250W, strain rad50, hits give low values 0.989 | S. cerevisiae deletion strains, locus YNL271C, strain bni1, hits give low values 0.993 | S. cerevisiae deletion strains, locus YNL298W, strain CLA4, hits give low values 0.98 | S. cerevisiae deletion strains, locus YNL307C, strain MCK1, hits give low values 0.981 | S. cerevisiae deletion strains, locus YNL322C, strain KRE1 (second series), hits give low values 0.99 | S. cerevisiae deletion strains, locus YNL322C, strain KRE1, hits give low values 1 | S. cerevisiae deletion strains, locus YNR049C, strain mso1, hits give low values 1 | S. cerevisiae deletion strains, locus YNR052C, strain pop2, hits give low values 0.959 | S. cerevisiae deletion strains, locus YOL006C, strain TOP1, hits give low values 1.07 | S. cerevisiae deletion strains, locus YOL012C, strain htz1 0.823 | S. cerevisiae deletion strains, locus YOL147C, strain pex11, hits give low values 0.971 | S. cerevisiae deletion strains, locus YOR001W, strain rrp6, hits give low values 0.978 | S. cerevisiae deletion strains, locus YOR061W, strain CKA2, hits give low values 1.01 | S. cerevisiae deletion strains, locus YOR069W, strain VPS5, hits give low values 1.01 | S. cerevisiae deletion strains, locus YOR070C, strain gyp1, hits give low values 1 | S. cerevisiae deletion strains, locus YOR080W, strain dia2, hits give low values 0.99 | S. cerevisiae deletion strains, locus YOR083W, strain WHI5, hits give low values 0.948 | S. cerevisiae deletion strains, locus YOR106W, strain vam3, hits give low values 0.994 | S. cerevisiae deletion strains, locus YOR136W, strain idh2, hits give low values 0.973 | S. cerevisiae deletion strains, locus YOR144C, strain elg1, hits give low values 0.972 | S. cerevisiae deletion strains, locus YOR184W, strain ser1, hits give low values 0.977 | S. cerevisiae deletion strains, locus YOR231W, strain MKK1, hits give low values 0.972 | S. cerevisiae deletion strains, locus YOR265W, strain rbl2, hits give low values 0.994 | S. cerevisiae deletion strains, locus YOR270C, strain vph1, hits give low values 1.02 | S. cerevisiae deletion strains, locus YOR290C, strain snf2, hits give low values 0.996 | S. cerevisiae deletion strains, locus YOR316C, strain cot1, hits give low values 0.984 | S. cerevisiae deletion strains, locus YPL051W, strain arl3, hits give low values 1 | S. cerevisiae deletion strains, locus YPL055C, strain LGE1, hits give low values 1.01 | S. cerevisiae deletion strains, locus YPL078C, strain atp4, hits give low values 0.99 | S. cerevisiae deletion strains, locus YPL106C, strain sse1, hits give low values 0.994 | S. cerevisiae deletion strains, locus YPL240C, strain hsp82, hits give low values 1.01 | S. cerevisiae deletion strains, locus YPL241C, strain CIN2, hits give low values 0.992 | S. cerevisiae deletion strains, locus YPL256C, strain CLN2, hits give low values 0.97 | S. cerevisiae deletion strains, locus YPR119W, strain clb2, hits give low values 0.98 | S. cerevisiae deletion strains, locus YPR141C, strain kar3, hits give low values 0.983 | S. cerevisiae deletion strains, locus YPR163C, strain tif3, hits give low values 0.977 | S. cerevisiae deletion strains, locus YPR167C, strain met16, hits give low values 0.989 | S. cerevisiae deletion strains, strain wtn01, hits give low values 0.976 | S. cerevisiae strains, strain wild type, hits give low values 1
